# Reference: PubChem BioAssay (NCATS)
# Results filed as inconclusive are left out. A call without a number means that no potency is given here. Active and inactive are the calls of the source. Calls follow the shape of the dose curve; as a rule, active = well fitted inhibition curve with a large enough effect; inconclusive = small, poorly fitted or top-dose-only effect; inactive = flat fitted curve, though single readings scatter.
# Experiments:
# Assay in all cases: qHTS profiling for inhibitors of Plasmodium falciparum proliferation (AID 504749); also: nearly all actives have a fitted effect of over 60% in size
# Settings in all cases: P. falciparum in erythrocytes, SYBR Green DNA, 72 h; series mostly up to 28.7 µM
# CP260 = tested on: CP260
# How it was run: (§1)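 P. falciparum-infected erythrocytes (0.3% parasitemia, 2.5% hematocrit) incubated with compound 72 h at 37 C, 5% CO2. Parasite DNA detected by SYBR Green after lysis, overnight at room temperature; normalised to 0.29 uM artemisinin and DMSO.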
# CP262 = tested on: CP262
# How it was run: as §1
# CP265 = tested on: CP265
# How it was run: as §1
# CP266 = tested on: CP266
# How it was run: as §1
# CP268 = tested on: CP268
# How it was run: as §1
# CP269 = tested on: CP269
# How it was run: as §1
# CP286 = tested on: CP286
# How it was run: as §1
# CP291 = tested on: CP291
# How it was run: as §1
# CP297 = tested on: CP297
# How it was run: as §1
# CP305 = tested on: CP305
# How it was run: as §1
# CP315 = tested on: CP315
# How it was run: as §1
# CP325 = tested on: CP325
# How it was run: as §1
# CP329 = tested on: CP329
# How it was run: as §1
# CP335 = tested on: CP335
# How it was run: as §1
# DFO2036 = tested on: DFO2036
# How it was run: as §1
# DIV30 = tested on: DIV30
# How it was run: as §1
# ECU = tested on: ECU
# How it was run: as §1
# DIV14 = tested on: DIV14
# How it was run: as §1
# DIV17 = tested on: DIV17
# How it was run: as §1
# Dd2 = tested on: Dd2
# How it was run: as §1
# Potency is read from the fitted curve at half-maximal effect.
Structure (SMILES),Potency (CP260),Potency (CP262),Potency (CP265),Potency (CP266),Potency (CP268),Potency (CP269),Potency (CP286),Potency (CP291),Potency (CP297),Potency (CP305),Potency (CP315),Potency (CP325),Potency (CP329),Potency (CP335),Potency (DFO2036),Potency (DIV30),Potency (ECU),Potency (DIV14),Potency (DIV17),Potency (Dd2)
CC(=O)c1ccc2c(c1)N(CCCN(C)C)c1ccccc1S2,inactive,inactive,inactive,inactive,inactive,inactive,inactive,inactive,inactive,inactive,inactive,inactive,inactive,inactive,inactive,inactive,inactive,–,–,–
CCOC(CN1CCN(CC(C)C(=O)c2ccccc2)CC1)c1ccccc1 (stereo unspecified),inactive,inactive,–,inactive,inactive,inactive,inactive,inactive,–,inactive,inactive,inactive,inactive,–,inactive,inactive,inactive,–,–,–
NC1CCN(c2cccc(Cl)n2)CC1,inactive,inactive,inactive,inactive,inactive,inactive,inactive,inactive,–,inactive,inactive,inactive,inactive,inactive,inactive,inactive,inactive,–,–,–
NCCNCCNCCN,inactive,inactive,inactive,inactive,inactive,inactive,inactive,inactive,inactive,inactive,inactive,inactive,inactive,–,inactive,inactive,inactive,inactive,inactive,inactive
O=C(O)[C@@H]1CSCN1,inactive,inactive,inactive,–,inactive,inactive,inactive,inactive,inactive,inactive,inactive,inactive,inactive,inactive,inactive,inactive,inactive,inactive,inactive,inactive
CC1=C(CC(=O)O)c2cc(F)ccc2/C1=C\c1ccc(S(C)=O)cc1 (stereo unspecified),inactive,inactive,inactive,–,inactive,inactive,inactive,inactive,inactive,inactive,inactive,inactive,inactive,inactive,inactive,inactive,inactive,inactive,inactive,inactive
O=C1c2c(O)cccc2Cc2cccc(O)c21,inactive,inactive,inactive,inactive,inactive,inactive,inactive,–,inactive,inactive,inactive,inactive,inactive,inactive,inactive,inactive,inactive,inactive,inactive,inactive
O=c1cc[nH]c(=S)[nH]1,inactive,inactive,inactive,inactive,inactive,inactive,inactive,inactive,–,inactive,inactive,inactive,inactive,inactive,inactive,inactive,inactive,inactive,inactive,inactive
O=C(O)c1ccccc1O,inactive,inactive,inactive,inactive,inactive,inactive,inactive,inactive,–,inactive,inactive,inactive,inactive,inactive,inactive,inactive,inactive,inactive,inactive,inactive
CCCCN(CCCC)CCCOC(=O)c1ccc(N)cc1,inactive,inactive,–,inactive,inactive,inactive,inactive,inactive,inactive,inactive,inactive,inactive,inactive,inactive,inactive,inactive,inactive,inactive,inactive,inactive
Cn1c(=O)c2c(ncn2CC2OCCO2)n(C)c1=O,inactive,inactive,inactive,inactive,inactive,inactive,inactive,inactive,–,inactive,inactive,inactive,inactive,inactive,inactive,inactive,inactive,inactive,inactive,inactive
O=C1NC(=O)[C@@]2(CCOc3ccc(F)cc32)N1,inactive,inactive,inactive,–,inactive,inactive,inactive,inactive,inactive,inactive,inactive,inactive,inactive,inactive,inactive,inactive,inactive,inactive,inactive,inactive
Cc1cc(N)c2ccccc2[n+]1CCCCCCCCCC[n+]1c(C)cc(N)c2ccccc21,631 nM (active),181 nM (active),0.4 nM (active),–,572 nM (active),510 nM (active),447 nM (active),405 nM (active),405 nM (active),228 nM (active),721 nM (active),572 nM (active),642 nM (active),–,79.4 nM (active),256 nM (active),2510 nM (active),161 nM (active),287 nM (active),63.1 nM (active)
